Screening results as filed in PubChem BioAssay.
TDP1 cell noCPT: qHTS for Inhibitors of human tyrosyl-DNA phosphodiesterase 1 (TDP1): qHTS in cells in absence of CPT; Potency, µM (doses to about 46.2 µM), hits mostly inhibitors; AID 686978, 2013; DT40 Tdp1-/- hTDP1 cells, no CPT, ATP luminescence, 48 h; 420,000 compounds, 15% hits; also: nearly all actives have a fitted effect of over 55% in size
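Seeded 400 DT40-hTDP1 cells/well (vehicle DMSO, no 20 nM CPT); pinned compounds; ≥48 hr at 37 °C; CellTiter-Glo luminescence as viability measure.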
HT1080NT lethal: qHTS for induction of synthetic lethality in tumor cells producing 2HG: qHTS for the HT-1080-NT fibrosarcoma cell line | HT-1080-NT fibrosarcoma viability, CellTiter-Glo ATP luminescence, 48 h | Potency, µM (highest dose often 46.1 µM), usual class: cytotoxic | 360,000 compounds, 1.6% hits | AID 686970, 2013;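 also: NT is the 2HG producing partner of a matched IDH1 knockdown line; nearly all actives have a fitted effect of over 55% in size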
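Toxicity toward the 2HG-producing NT line was scored as %Activity, normalised to DMSO and no-cell wells, from CellTiter-Glo luminescence after 48 hours' treatment.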
IL-1B inflam inh: qHTS for Inhibitors of Inflammasome Signaling: IL-1-beta AlphaLISA Primary Screen; activity change, % at 57.5 µM; AID 743279, 2014; THP-1 LPS/ATP IL-1B secretion, AlphaLISA, 16 h; hits give low values; 360,000 compounds, 4.7% hits; in the data active = activity change below about -50%; inconclusive = mostly about -30% to -49%
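THP-1 cells pretreated 1 hr with compounds (up to 57.5 uM final), then stimulated with LPS (250 ng/mL final) plus ATP (1.25 mM final); secreted IL-1B measured by AlphaLISA after 16 hr, decreased signal indicating inhibition.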
DT40 TDP1 CPT: qHTS for Inhibitors of human tyrosyl-DNA phosphodiesterase 1 (TDP1): qHTS in cells in presence of CPT | Potency, µM (series often up to 46.2 µM), actives largely listed as inhibitors | 420,000 compounds, 12% hits | chicken DT40 Tdp1-/-;hTDP1 cells + 20 nM CPT, ATP luminescence, 48 h; also: nearly all actives have a fitted effect of over 55% in size
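Cell growth measured by CellTiter-Glo luminescence after a minimum 48 h, 37 C compound exposure with 20 nM CPT in Tdp1-knockout DT40 cells stably expressing hTDP1, seeded 400/well; qHTS titration format.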
HT1080 IDH1KD tx: qHTS for induction of synthetic lethality in tumor cells producing 2HG: qHTS for the HT-1080-IDH1KD cell line; HT-1080 IDH1 knockdown viability, ATP luminescence, 48 h; Potency, µM (series often up to 46.1 µM), most hits filed as cytotoxic; 360,000 compounds, 2% hits; AID 686971, 2013
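In this qHTS, HT-1080 cells depleted of IDH1 are exposed for 48 h at 37 °C to compound titrations. Toxicity is scored from CellTiter-Glo luminescence, with DMSO as full viability and medium alone as none.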
Numbers stand for hits. Sampled rows, rich in hits. Any-hit rate of the full collection: about 19%. Unless noted, calls follow the shape of the dose curve; as a rule, active = well fitted curve in the direction sought with a large enough effect; inconclusive = small, poorly fitted or top-dose-only effect, or another doubt; inactive = no such curve, though single readings can be large; an effect the other way counts as inactive or inconclusive.

COc1cccc(Cn2c(=O)c(-c3ccccc3)nc3cnc(N(C)C)nc32)c1 was read as TDP1 cell noCPT inactive and DT40 TDP1 CPT inconclusive.
O=C(CN1CCN(C(c2ccccc2)c2ccccc2)CC1)N1CCN(c2ccccc2)CC1 was read as TDP1 cell noCPT 18µM, HT1080NT lethal inactive, IL-1B inflam inh inactive, DT40 TDP1 CPT inconclusive and HT1080 IDH1KD tx inactive.
`O=C(/C=C/c1cccs1)NC(=S)NNC(=O)c1ccccc1O` gave TDP1 cell noCPT 4.6µM, HT1080NT lethal inactive, IL-1B inflam inh inactive, DT40 TDP1 CPT 5.2µM and HT1080 IDH1KD tx inconclusive.
Screening CCN1CCN(c2cc(C)c3cc(NC(=O)/C=C/c4cccc(Cl)c4)ccc3n2)CC1 returned TDP1 cell noCPT inactive and DT40 TDP1 CPT 5.2µM.
Screening Cc1ccc2c(cnn2C(=O)CCC(=O)NC2CCCCC2)c1 returned TDP1 cell noCPT inactive, HT1080NT lethal inactive, IL-1B inflam inh inactive, DT40 TDP1 CPT inactive and HT1080 IDH1KD tx inactive.
For CCN(CC)S(=O)(=O)c1ccc(N2CCOCC2)c(NC(=O)c2nn(C(C)C)c(=O)c3ccccc23)c1 the results were TDP1 cell noCPT 5.17µM, HT1080NT lethal inactive, IL-1B inflam inh inactive, DT40 TDP1 CPT 10.3µM and HT1080 IDH1KD tx inactive.
For COc1ccccc1CNC(=O)c1ccc2c(c1)CCN2S(=O)(=O)c1ccc(Cl)cc1 the results were TDP1 cell noCPT inconclusive and DT40 TDP1 CPT inactive.
For O=C(NC1CCS(=O)(=O)C1)c1cccc(Cl)c1 (stereo not given) the results were TDP1 cell noCPT inactive, HT1080NT lethal inactive, IL-1B inflam inh inactive, DT40 TDP1 CPT inactive and HT1080 IDH1KD tx inactive.
`O=C(CSc1nc2ccccc2c(=O)n1Cc1ccco1)N1CCN(c2ccccc2)CC1` gave TDP1 cell noCPT 26µM, HT1080NT lethal inactive, IL-1B inflam inh inactive, DT40 TDP1 CPT inconclusive and HT1080 IDH1KD tx inactive.
CC(C)[C@H](NS(=O)(=O)c1cccc(Cl)c1)C(=O)OCC(=O)NC(=O)CN1CCCC1=O was read as TDP1 cell noCPT inactive, HT1080NT lethal inactive, IL-1B inflam inh inactive, DT40 TDP1 CPT inactive and HT1080 IDH1KD tx inactive.
`O=[N+]([O-])c1ccc(N2CCCCC2)cc1NCCOc1ccccc1` gave TDP1 cell noCPT 18µM, HT1080NT lethal inactive, IL-1B inflam inh inactive, DT40 TDP1 CPT 29µM and HT1080 IDH1KD tx inactive.
For Nc1ccc2c(c1)C(=NO)c1cc([N+](=O)[O-])ccc1-2 the results were TDP1 cell noCPT 2.06µM, HT1080NT lethal inactive, IL-1B inflam inh -73.4, DT40 TDP1 CPT 0.581µM and HT1080 IDH1KD tx inconclusive.
For Cc1cccc(C)c1-n1nnnc1C1c2ccccc2C(=O)N1CCc1ccc(O)cc1 (stereo not given) the results were TDP1 cell noCPT inconclusive, HT1080NT lethal inactive, IL-1B inflam inh inactive, DT40 TDP1 CPT inconclusive and HT1080 IDH1KD tx inactive.
O=C1/C(=C/c2cccnc2)Sc2ccccc21 was read as TDP1 cell noCPT inconclusive, HT1080NT lethal inactive, IL-1B inflam inh inactive, DT40 TDP1 CPT 26µM and HT1080 IDH1KD tx inactive.
For CN(Cc1ccco1)c1ncncc1-c1ccc2c(c1)OCO2 the results were TDP1 cell noCPT inactive and DT40 TDP1 CPT inconclusive.
CCOc1ccccc1NC(=O)CSc1nc2ccccc2c2nc(CCn3cncc3C)nn12 was read as TDP1 cell noCPT 23µM and DT40 TDP1 CPT inconclusive.
For CC1CC(C)CN(CC(=O)c2c[nH]c3ccccc23)C1 (stereo not given) the results were TDP1 cell noCPT 23.1µM, HT1080NT lethal inactive, IL-1B inflam inh inactive, DT40 TDP1 CPT inconclusive and HT1080 IDH1KD tx inactive.
Screening CC1=CC(=O)C=CC1=Nc1ccc(N(C)C)cc1 returned TDP1 cell noCPT 0.92µM, HT1080NT lethal inconclusive, IL-1B inflam inh -121, DT40 TDP1 CPT 1µM and HT1080 IDH1KD tx inconclusive.
`CCOc1ccc(Oc2ccc(NS(=O)(=O)c3ccc(CCC(=O)O)cc3)cc2)cc1` gave TDP1 cell noCPT inconclusive, HT1080NT lethal inactive, IL-1B inflam inh inactive, DT40 TDP1 CPT inactive and HT1080 IDH1KD tx inactive.
Screening Cc1ccccc1C1C(C#N)=C2N=C(N)c3ccccc3N2C2=C1C(=O)CCC2 (stereo not given) returned TDP1 cell noCPT inactive, HT1080NT lethal inactive, IL-1B inflam inh inconclusive, DT40 TDP1 CPT inactive and HT1080 IDH1KD tx inactive.
Cc1ccc(NC(=O)CNc2ccc(OC(C)C)cc2)cc1 was read as TDP1 cell noCPT 23µM, HT1080NT lethal inactive, IL-1B inflam inh inactive, DT40 TDP1 CPT inconclusive and HT1080 IDH1KD tx inactive.
CCOC(=O)c1c(NC(=O)C(C)Sc2cn(CCNC(=O)c3ccc(OC)c(OC)c3)c3ccccc23)sc2c1CCC2 (stereo not given) was read as TDP1 cell noCPT inconclusive and DT40 TDP1 CPT 21µM.
Screening CCNCC(=O)N1c2ccccc2CCc2ccc(NC(=O)OCC)cc21 returned TDP1 cell noCPT inconclusive, HT1080NT lethal inactive, IL-1B inflam inh -69, DT40 TDP1 CPT inconclusive and HT1080 IDH1KD tx inactive.
CCCCN(C(=O)c1ccc(NC2CC2)c([N+](=O)[O-])c1)c1c(N)n(CC(C)C)c(=O)[nH]c1=O was read as TDP1 cell noCPT inactive, HT1080NT lethal inactive, IL-1B inflam inh inconclusive, DT40 TDP1 CPT inactive and HT1080 IDH1KD tx inactive.
For C/C(=C\c1ccccc1F)C(=O)c1c(C)cc(C)[nH]c1=O the results were TDP1 cell noCPT inactive, HT1080NT lethal inactive, IL-1B inflam inh -68, DT40 TDP1 CPT inactive and HT1080 IDH1KD tx inactive.
COc1ccc(CCNC(=O)c2cc(Nc3ccccc3)nc3ccccc23)cc1OC was read as TDP1 cell noCPT 8.2µM and DT40 TDP1 CPT 9.2µM.
Screening COC(=O)c1ccc(NC(=S)NC2CCc3ccccc32)cc1 (stereo not given) returned TDP1 cell noCPT inactive, HT1080NT lethal inactive, IL-1B inflam inh inactive, DT40 TDP1 CPT inactive and HT1080 IDH1KD tx inactive.
Screening c1ccc(-c2nnc(CN3CCN(c4ccccc4)CC3)o2)cc1 returned TDP1 cell noCPT inactive, HT1080NT lethal inactive, IL-1B inflam inh inactive, DT40 TDP1 CPT inactive and HT1080 IDH1KD tx inactive.
For COc1cc2c(N3CCN(C(=O)Nc4ccc(OC(C)C)cc4)CC3)ncnc2cc1OCCCN1CCCCC1 the results were TDP1 cell noCPT 21.1µM and DT40 TDP1 CPT inconclusive.
